# ELG1 genotoxic – qHTS screen for small molecules that induce genotoxicity in human embryonic kidney (HEK293T) cells expressing luciferase-tagged ELG1. HEK293T ELG1-luciferase reporter, luminescence, 16 h. Potency, µM (highest dose often 46 µM), without a hit: at the top dose activity change, positive = activation, most hits filed as activators. hit rate 1.3% among 330,000; also: % of control where 0% means no effect; nearly all actives have a fitted effect of over 60% in size
#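 Genotoxicity was scored as increased ELG1-luciferase reporter signal, measured by ONE-Glo luminescence (30 min, room temperature). Compound or vehicle exposure of the HEK293T reporter cells lasted 16 hr at 37°C.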
# SMN2 splice enh – qHTS Assay for Enhancers of SMN2 Splice Variant Expression; hit rate 2.8% among 210,000; HEK293 SMN2-luciferase splicing reporter, luminescence, 30-36 h; Potency, µM (doses to about 46.1 µM), without a hit: at the highest dose activity change, positive = activation, usual class: activators; also: % of control where 0% means no effect; nearly all actives have a fitted effect of over 55% in size
#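 qHTS luciferase splicing reporter: luminescence rises when SMN2 exon 7 is included in transfected HEK293 cells. Compound exposure lasted 30-36 h at 37C, with 4.5 mM final sodium butyrate as control, followed by a ONE-Glo read.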
# FLuc modulator – qHTS profiling assay for firefly luciferase inhibitor/activator using purifed enzyme and Km concentrations of substrates (counterscreen for miR-21 project). Luciferin 4-monooxygenase (Photinus pyralis), P08659. purified FLuc, Km substrates, luminescence inhibition. Potency, µM (series often up to 57.5 µM), inactives show at the highest dose activity change, negative = inhibition, hits mostly inhibitors. hit rate 6.9% among 360,000;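 also: plate controls were vehicle for no effect and reference inhibitor for full effect; nearly all actives have a fitted effect of over 55% in size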
# Target sequence (P08659 whole entry, looked up): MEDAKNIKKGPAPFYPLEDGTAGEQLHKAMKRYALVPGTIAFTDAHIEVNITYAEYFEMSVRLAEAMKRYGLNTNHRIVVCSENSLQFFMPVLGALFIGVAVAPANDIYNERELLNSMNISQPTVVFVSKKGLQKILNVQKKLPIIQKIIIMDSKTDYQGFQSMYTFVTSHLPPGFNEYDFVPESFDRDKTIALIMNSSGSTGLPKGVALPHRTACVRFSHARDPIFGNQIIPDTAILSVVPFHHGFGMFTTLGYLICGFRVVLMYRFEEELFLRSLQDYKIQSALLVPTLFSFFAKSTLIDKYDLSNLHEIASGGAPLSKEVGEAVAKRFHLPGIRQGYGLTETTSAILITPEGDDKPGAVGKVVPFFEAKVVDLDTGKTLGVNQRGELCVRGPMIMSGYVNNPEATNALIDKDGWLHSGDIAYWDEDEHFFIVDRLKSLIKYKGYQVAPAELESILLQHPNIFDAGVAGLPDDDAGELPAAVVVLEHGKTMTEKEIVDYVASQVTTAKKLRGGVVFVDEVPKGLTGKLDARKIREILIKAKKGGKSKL
#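 Biochemical qHTS of compounds, final roughly 60 µM downward over six points, against 10 nM purified firefly luciferase using Km concentrations of substrates (10 uM D-luciferin, 10 uM ATP) in Tris acetate pH 7.5 buffer; luminescence output.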
# KinaseGlo FLuc – Counterscreen for Luciferase (Kinase-Glo TM) Inhibition; Kinase-Glo luciferase, ATP luminescence, 8 min; Potency, µM (doses to about 38.3 µM), inactives show at the highest dose activity change, negative = inhibition, hits mostly inhibitors; hit rate 0.28% among 200,000; AID 1379, 2008; also: % is scaled to controls: 0 for no effect and ±100 for the full control effect; nearly all actives have a fitted effect of over 60% in size
#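 Compound is pinned into ATP-containing buffer (10 uM ATP, imidazole pH 7.2, 7 mM MgCl2). Kinase-Glo luciferase reagent is then added. Light output is recorded following an 8-min room-temperature incubation.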
# NPC1 prom act – qHTS Assay for NPC1 Promoter Activators; Huh7 NPC1 promoter luciferase reporter, 24 h; Potency, µM (doses to about 9.22 µM), inactives show at the top dose activation, actives largely listed as activators; hit rate 2.4% among 320,000; AID 485313, 2010; also: % of control where 0% means no effect; nearly all actives have a fitted effect of over 60% in size
#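 In 1536-well qHTS, Huh7 cells harboring an NPC1 promoter–luciferase construct received compound for 24 h; activation was quantified by luminescence following luciferase reagent addition.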
# Rab9 prom act – qHTS Assay for Rab9 Promoter Activators; Huh7 Rab9 promoter-luciferase reporter, luminescence, 24 h; Potency, µM (series often up to 9.22 µM), without a hit: at the highest dose activation, negative = inhibition, hits mostly activators; hit rate 2.8% among 320,000; also: % of control where 0% means no effect; nearly all actives have a fitted effect of over 60% in size
#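 Steps: seed 1500 Huh7 Rab9-luc cells per well, rest 2 h at 37 °C; add compound in DMSO; incubate 24 h; add luciferase reagent, 10 min ambient; read luminescence.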
# Active calls of the source: *; ? = inconclusive; · = no result given; [ ] = remark or other dose. A selection: hits, their analogues and other compounds. The true share with any hit is near 7.5%. Calls follow the shape of the dose curve; as a rule, active = well fitted curve in the direction sought with a large enough effect; inconclusive = small, poorly fitted or top-dose-only effect, or another doubt; inactive = no such curve, though single readings can be large; an effect the other way counts as inactive or inconclusive. Potency is read from the fitted curve at half-maximal effect.
SMILES,ELG1 genotoxic,SMN2 splice enh,FLuc modulator,KinaseGlo FLuc,NPC1 prom act,Rab9 prom act
COc1ccc(OC)c(CNS(=O)(=O)c2c(C(=O)N3CCC(C)CC3)c(C)n(C)c2C)c1,·,·,-1.8%,·,·,·
COc1ccc(NC(=O)CN(c2cccc(C)c2C)S(=O)(=O)c2ccccc2)cc1OC,·,-9.1%,-10.4%,·,·,·
Cc1c(Cl)cccc1NC(=O)c1ccco1,6.7%,·,3.3%,·,-4.5%,14.3%
COc1ccc(/C=C2\SC(=S)N(CC(=O)N(C)C3CCS(=O)(=O)C3)C2=O)cc1 (stereo unspecified),3.5%,·,19µM*,·,13.4%,-0.3%
CCc1ccc(C(=O)COC(=O)CNC(=O)Cc2ccccc2)cc1,2.9%,·,16.9µM*,·,2.5%,0.9%
Cc1cccc(-c2ncc(S(=O)(=O)C(C)(C)C)c(N)n2)c1,11.4%,·,?,·,3.98µM*,3.16µM*
Cc1cc2ncc(-c3ncc(C(F)(F)F)cc3Cl)cn2n1,?,1.26µM*,1.35µM*,-14.1%,0.708µM*,0.398µM*
CCOc1cc(/C=N/Nc2cccc(C(=O)O)c2)ccc1OC(=O)c1ccccc1,?,1µM*,16.9µM*,-0.8%,0.0891µM*,0.1µM*
COc1ccc(Oc2cccc(Cl)c2CNC(=O)c2ccccc2C(=O)O)cc1,-0.3%,·,-2.6%,·,-2.4%,0.5%
COc1ccc2c(c1OC)C(=O)N(c1cccc(/C=C/C(=O)O)c1)C2,?,·,3.01µM*,·,28.5%,23.9%
O=C(O)Cc1sc(Nc2cccc3ccccc23)nc1-c1ccccc1,1.6%,·,23.9µM*,·,6.3%,1.4%
Cc1ccc(C(=O)Cn2cnc3ccccc3c2=O)cc1,?,11.2µM*,21.3µM*,-0.8%,?,2.51µM*
CCOC(=O)/C(C#N)=C\c1cc(C)n(-c2ccccc2)c1C,?,-65.5%,0.426µM*,-3.1%,1.58µM*,1.78µM*
COc1ccc(NC(=O)c2cc(CC(C)C)on2)cc1OC,20.6µM*,20.7%,?,-2.6%,6.4%,1.3%
CC(NC(=O)c1cc(COc2cccc(C(F)(F)F)c2)on1)c1nccs1 (stereo unspecified),?,·,15.1µM*,·,?,2.82µM*
CC(O)[C@@]1(O)CC[C@H]2[C@@H]3CC[C@H]4C[C@@H](O)CC[C@]4(C)C3=CC[C@@]21C (stereo partly specified),0.6%,·,0.2%,·,5.7%,0.6%
Cn1ccc(NC(=O)c2ccc([N+](=O)[O-])cc2)n1,0.4%,·,3.2%,·,2.7%,0.5%
O=C(Nc1ccncc1)Nc1ccc(Cl)cc1,14.4%,·,21.3µM*,·,21.8%,6.2%
C/C(=N\OC(=O)c1ccc(Br)cc1)c1ccccn1,2.1%,0.3%,0.536µM*,?,-1.0%,-7.5%
O=C(CSc1ccccc1)N1CCN(c2ccccc2)CC1,7.5%,?,?,0.8%,17.2%,20.1%
COc1ccc(-c2cc(C(=O)Oc3ccc(C)cc3)c3ccccc3n2)cc1,·,15.2%,?,·,·,·
Cc1ccc2c(C)c(C(=O)Nc3nnc(C)s3)oc2c1,4.4%,25.7%,-2.6%,-1.3%,3.8%,-2.5%
CCc1ccc(S(=O)(=O)c2nnn3c2nc(Nc2cc(OC)ccc2OC)c2sccc23)cc1,·,·,0.0%,·,·,·
CCCC(=O)c1ccc(-c2ccccc2)cc1,?,?,16.9µM*,1.3%,5.9%,-0.1%
Cc1cc(C)n(-c2nc3c(c(=O)[nH]c(=O)n3C)n2Cc2ccccc2)n1,3.4%,-6.2%,-0.7%,2.0%,-0.3%,3.6%
SMILES,ELG1 genotoxic,SMN2 splice enh,FLuc modulator,KinaseGlo FLuc,NPC1 prom act,Rab9 prom act
COc1cc(C(=O)Nc2nnc(SCC(=O)NCC3CCCO3)s2)cc(OC)c1OC (stereo unspecified),5.0%,·,-0.9%,·,-5.2%,2.6%
CC(C)c1ccc(C2=CC(c3cccc(Cl)c3)n3c(nc4ccccc43)N2)cc1 (stereo unspecified),·,·,21.3µM*,·,·,·
O=C(CCCOc1ccc(Cl)cc1Cl)Nc1ccncc1,-0.1%,-21.5%,23.9µM*,-3.2%,-3.1%,-0.4%
COc1ccc(/C=N/Nc2ccc(C(=O)O)cc2)cc1OC,?,·,1.35µM*,·,0.316µM*,0.316µM*
O=S1(=O)N=C(c2ccccc2)C=C(c2ccccc2)N1,4.2%,·,·,·,·,·
O=C(CCNS(=O)(=O)c1ccc2ccccc2c1)NCCOc1ccccc1,-0.3%,·,-1.9%,·,-0.5%,-0.6%
CSc1cccc(NC(=O)c2cnn3ccccc23)c1,?,·,4.26µM*,·,2.51µM*,2µM*
CC(C)(C)C(=O)/C=c1\[nH]c(=O)/c(=C\c2ccccc2F)s1,-0.3%,-8.2%,?,0.3%,0.3%,-0.1%
O=C(O)c1ccc(Nc2nc(-c3cc4ccccc4oc3=O)cs2)cc1O,8.5%,1.0%,4.78µM*,0.8%,7.8%,2.0%
CC(c1ccccc1)n1c(SCC(=O)Nc2ccccc2)n[nH]c1=O (stereo unspecified),-7.7%,·,-0.9%,·,-0.5%,1.0%
NC(=O)c1ccccc1NC(=O)c1ccccc1Cl,5.4%,·,-16.6%,·,1.7%,2.3%
CCOc1ccccc1-c1nc(Cn2c(=O)cc(C)c3c(C)nn(-c4ccccc4)c32)c(C)o1,·,·,3.2%,·,·,·
C(=N\Nc1nc(-c2ccccc2)cs1)/c1ccncc1,5.6%,·,10.7µM*,-1.9%,3.16µM*,?
Cc1ccc(NC(=O)COC(=O)c2cccc(C)c2[N+](=O)[O-])cc1S(=O)(=O)N1CCCCC1,3.8%,·,·,·,·,·
O=c1oc2ccccc2cc1-c1cn2cccnc2n1,?,4.47µM*,4.26µM*,?,1µM*,0.562µM*
O=S(=O)(O)O,·,-0.4%,·,·,·,·
CCOC(=O)Cc1csc(/N=C/c2c(O)n(-c3ccccc3C(F)(F)F)c(=O)c3ccccc23)n1,-5.8%,-10.3%,10.7µM*,5.5%,-2.3%,-2.5%
CC(=O)Nc1ccc2nc(-c3cccnc3)[nH]c2c1,2.4%,-11.9%,?,-8.6%,0.3%,12.0%
Cc1ccc(CCNC(=O)CSCc2nc(-c3ccc(C)cc3)oc2C)cc1,·,-3.5%,?,·,·,·
Cc1sc2c(c1C)C(=O)NC(c1ccccc1F)N2 (stereo unspecified),?,·,16.9µM*,·,27.4%,?
O=C(c1cc(-c2cccc(O)c2)on1)N1CCCCC1,3.66µM*,?,3.01µM*,-4.9%,?,?
Cc1cc(=O)oc2cc(OCCCC[n+]3ccccc3)ccc12,3.6%,·,-5.1%,·,-4.6%,-2.8%
COc1ccc(NC(=O)C=C(C)C)cc1Cl,·,11.2µM*,12µM*,?,·,·

# Assay outcomes (PubChem BioAssay)
